Bioassay records (PubChem)
AMA1 RON2 block: disrupts binding of P. falciparum AMA1 to RON2 | AID 720542 | 0.2% of 360,000 active | Potency, µM (highest dose often 58.2 µM), for inactives: top-dose activity change, negative = inhibition, most hits filed as inhibitors | AlphaScreen AMA1-biotinylated RON2 peptide binding;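 note: 0% = vehicle wells and -100% = peptide control; nearly all actives have a fitted effect of over 45% in size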
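AMA1 (3D7) with his tag at 25 nM final met compounds first, then biotinylated RON2 peptide at 25 nM; detection used donor plus acceptor beads, 10 µg/mL apiece, read by AlphaScreen after 30 min at room temperature.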
AmpC detergent: AmpC beta-lactamase inhibition with detergent present; P00811; AID 485294; Potency, µM (highest dose often 114 µM), for inactives: at the top dose activity change, negative = inhibition, most hits filed as inhibitors; AmpC hydrolysis of nitrocefin, absorbance 480 nm, 0.01% Triton; 0.041% of 370,000 active;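 note: 0% = no-compound wells and -100% = no-enzyme wells; nearly all actives have a fitted effect of over 25% in size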
Target sequence (P00811 whole entry, looked up): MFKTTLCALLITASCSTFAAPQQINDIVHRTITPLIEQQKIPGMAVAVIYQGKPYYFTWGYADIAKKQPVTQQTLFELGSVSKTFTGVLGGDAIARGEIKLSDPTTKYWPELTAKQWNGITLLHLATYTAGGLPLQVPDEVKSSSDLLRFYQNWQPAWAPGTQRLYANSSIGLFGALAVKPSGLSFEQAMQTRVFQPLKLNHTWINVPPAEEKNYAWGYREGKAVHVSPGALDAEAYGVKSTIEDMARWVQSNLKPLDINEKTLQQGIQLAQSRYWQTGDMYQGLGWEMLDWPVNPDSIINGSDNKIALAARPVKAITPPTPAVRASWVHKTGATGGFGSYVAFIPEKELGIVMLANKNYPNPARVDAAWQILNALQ
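20 mM phosphate pH 7.0 + 0.01% (detergent screen) or 0.0001% Triton X-100; 5.3 nM AmpC reagent; cpd preinc 15 min RT; nitrocefin (800 uM stock) to start; A480 q20 s × 4 min; Activity was normalised to no-enzyme and no-compound control wells.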
Pf growth 96h: inhibits malaria parasite growth, 96 h. P. falciparum luciferase reporter growth, 96 h. Potency, µM (titrated, usually from 28.7 µM), for inactives: top-dose activity change, negative = inhibition, usual class: inhibitors. 6.9% of 320,000 active. AID 504834
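Erythrocytes infected with luciferase-expressing P. falciparum were dispensed at 2% hematocrit and 0.05% parasitemia (final), then incubated with compounds 96 hours at 37 C in 5% CO2. Luminescence after detection reagent addition reported growth.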
AmpC inh no detg: blocks E. coli AmpC beta-lactamase in detergent-free assay. 0.52% of 330,000 active. AmpC nitrocefin hydrolysis, absorbance 480 nm, 0.0001% Triton. Potency, µM (highest dose often 57.1 µM), without a hit: top-dose activity change, negative = inhibition, actives largely listed as inhibitors. P00811;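 note: plate controls were no compound for no effect and no enzyme for full effect; nearly all actives have a fitted effect of over 20% in size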
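AmpC (5.3 nM in the dispensed reagent) in 20 mM phosphate pH 7.0 with 0.01% (detergent screen) or 0.0001% Triton X-100 was preincubated with compounds for 15 min at room temperature. Nitrocefin was then added from an 800 uM solution, and hydrolysis was followed at 480 nm.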
HCV inhibitor: HCV inhibition. Potency, µM (top dose mostly 41.8 µM), inactives show at the highest dose activity change, negative = inhibition, most hits filed as inhibitors. 3.4% of 340,000 active. Huh7.5.1 HCVcc-Cre infection, luciferase reporter, 44 h. AID 651820
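Luciferase read-out (15 sec integration) after a 15 min room-temperature substrate step quantifies HCVcc-Cre infection. Cells, 1,000 per well, had compound added 4 h post-plating, then virus at ~0.5 moi, and were cultured 44 h.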
Pf growth 48h: inhibits P. falciparum growth in the first generation, 48 h; P. falciparum luciferase growth in erythrocytes, 48 h; Potency, µM (top dose mostly 28.7 µM), without a hit: top-dose activity change, negative = inhibition, usual class: inhibitors; 5.9% of 310,000 active; AID 504832
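Read-out is firefly luciferase luminescence from an integrated reporter in P. falciparum, so falling signal marks reduced parasite growth. Infected erythrocytes were at 2% hematocrit and 0.1% parasitemia (final) in Albumax-supplemented RPMI 1640.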
Active calls of the source: *; ? = inconclusive; . = no result given; [ ] = dose if it differs, or a comment. Compounds with a hit are over-represented: about 11% of the library has one in this group of screens. Calls come from the whole dose curve; as a rule, active = well fitted curve in the direction sought with a large enough effect; inconclusive = small, poorly fitted or top-dose-only effect, or another doubt; inactive = no such curve, though single readings can be large; an effect the other way counts as inactive or inconclusive. Unless noted, % is set by controls: 0 for no effect and ±100 for the full control effect; potency is the fitted concentration of half-maximal effect.

SMILES | AMA1 RON2 block | AmpC detergent | Pf growth 96h | AmpC inh no detg | HCV inhibitor | Pf growth 48h
COc1cc(CNCCCN2CCOCC2)c(Br)cc1OCC(=O)Nc1ccccc1C | 13.8% | -4.9% | ? | 2.6%[2.29 µM] | 1.58µM* | 10.4µM*
Cc1cc(NC(=O)c2cc(-c3ccccc3Cl)nc3ccccc23)no1 | -18.2% | -2.3% | ? | -11.1% | -9.0% | 13.1µM*
CCOC(=O)c1c(C)[nH]c(C(=O)N/N=C\c2ccccc2Cl)c1C | 6.0% | 5.1% | 9.28µM* | -2.5% | ? | ?
Cc1ccc(NC(=O)C(Cc2ccccc2)n2cccc2)c(C)c1 (stereo not drawn) | . | -2.0% | . | . | . | .
CCOc1ccc(Cl)cc1CSc1n[nH]c(CC)n1 | -1.4% | -1.6% | 34.4% | -18.8% | 11.2µM* | ?
COc1ccc(-c2cc3nc(C4CCN(C(=O)OC(C)(C)C)CC4)c(C(=O)Nc4cc(Cl)cc(Cl)c4)cn3n2)cc1 | . | 2.7% | . | . | . | .
Cc1ccc(C)c(N2CCN(C(=O)CN3C(=O)CSc4c3c(C)nn4-c3ccccc3)CC2)c1 | . | -1.6% | . | . | . | .
Cc1nc(N2CCOCC2)c2c(C(=O)N3CCN(c4cccc(C)c4C)CC3)c(C)oc2n1 | . | 22.1% | . | . | . | .
O=C(c1ccc(Cl)cc1)N1CCN(c2ccc([N+](=O)[O-])c(NCc3cccnc3)c2)CC1 | -5.3% | . | . | . | ? | .
CCOc1ccc2nc(NC(=O)c3cccc(-c4cc5ccccc5oc4=O)c3)sc2c1 | 14.6% | -4.1% | 202.8% | -18.5% | ? | 25.8%
COc1ccccc1N1CCN(S(=O)(=O)CCNC(=O)C(c2ccccc2)c2ccccc2)CC1 | . | 2.8% | . | . | . | .
CCOC(=O)c1nc(N)c(C(=O)OCC)[nH]1 | 17.4% | 3.7% | . | -2.5% | -14.3% | 16.5%
CSc1nc2sc3c(c2c(=O)n1C1CCCCC1)CCN(C)C3 | 13.6% | -0.3% | ? | 22.9% | ? | ?
Fc1ccc(N2CCN(c3ncnc4c3nc3n4CCCC3)CC2)cc1 | . | 1.7% | . | . | . | .
CCOc1cc(CNC(=O)c2cc(-c3ccc(Cl)s3)nc3ccccc23)ccc1OC | . | 21.9% | . | . | . | .
Cc1ccc(COC(=O)c2cccc(S(=O)(=O)N3CCCCCC3)c2)cc1 | 28.5% | 4.3% | ? | -23.1% | 9.5% | ?
O=C1CC(C(=O)N2CCOCC2)C2(CCCC2)O1 (stereo not drawn) | -2.9% | -2.8% | -15.3% | -6.7% | 0.0% | 17.2%
CCCCC(CC)C(=O)Nc1cc(C(=O)NCc2ccc(C)cc2)ccc1N1CCC2(CC1)CC(c1cccc(Br)c1)=NO2 (stereo not drawn) | -2.6% | -13.1% | 2.08µM* | -41.5% | 15.5% | 2.33µM*
CCc1ccc(-n2nc(C)c3c(C)cc(=O)n(Cc4nc(-c5ccccc5)oc4C)c32)cc1 | . | 16.7% | . | . | . | .
Cc1ccc(-c2nnc(-n3nc(C)cc3C)c3ccccc23)cc1 | 3.2% | ? | -67.5% | 0.0% | 3.1% | -8.0%
COc1ccccc1CNC(=O)/C=C/c1ccc(S(=O)(=O)N2CCOCC2)cc1 | 4.4% | -16.5% | 4.65µM* | 2.5%[11.4 µM] | -11.9% | ?
COc1cccc(NC(=S)N/N=C2\CC3CCC2(C)C3(C)C)c1 (stereo not drawn) | 45.5% | ? | ? | -14.0% | ? | 10.4µM*
COc1ccc(-c2cc(-c3ccccc3)n[nH]2)c(O)c1 | 88.1% | 0.9% | 22.7% | -20.1% | -28.4% | -21.9%
COc1ccc(Br)cc1CNC(=O)c1cnc2sc(N3CCCC3)nn2c1=O | . | 1.3% | . | . | . | .
O=C(N/N=C/c1ccncc1)c1ccccc1 | 0.7% | -1.0% | 52.4% | -11.2% | 3.2% | 21.6%
SMILES | AMA1 RON2 block | AmpC detergent | Pf growth 96h | AmpC inh no detg | HCV inhibitor | Pf growth 48h
Cc1ccc(C(=O)N2CCCC(Nc3ccc(F)c(F)c3)C2)cn1 (stereo not drawn) | 2.9% | ? | 11.7µM* | 1.0% | 6.0% | -0.6%
Cc1ccc(-c2nnn(CC(=O)N(CC(=O)NC3CCCC3)c3ccc(F)c(Cl)c3)n2)o1 | -8.7% | 1.0% | 13.1µM* | -25.5% | ? | 9.28µM*
Cc1ccccc1C1C(C#N)=C2N=C(N)c3c(sc4c3CCCCC4)N2C2=C1C(=O)CCC2 (stereo not drawn) | -7.2% | 6.7% | 2.62µM* | -9.5% | ? | 1.85µM*
Cc1ccccc1OCc1nc2c3cnn(-c4cccc(F)c4)c3ncn2n1 | . | 11.7% | . | . | . | .
COc1ccc(Nc2nc(Nc3ccc(OC)cc3)nc(SC3=NCCS3)n2)cc1 | -2.5% | -9.1% | 11.7µM* | -41.1% | ? | .
CCOC(=O)c1cnc(-n2nc(C)cc2C)nc1NNc1nc(-c2ccccc2)cc(-c2ccccc2)n1 | -1.1% | ? | ? | -39.9% | ? | 1.47µM*
Clc1ccc(C=NNc2ccccn2)c(Cl)c1 | 9.7% | . | . | . | -23.8% | .
COc1cc(C(O)c2nc(-c3ccc(N(C)C)cc3)cs2)ccc1F (stereo not drawn) | 20µM* | . | . | . | . | .
Cc1ccccc1C(=O)Nn1c(C)ccc1C | . | 4.1% | 37.6% | -23.1% | . | 12.5%
COC(=O)C1=C(C)N(Cc2ccccc2)C(=NCC(C)C)N[C@H]1c1cccc(F)c1 | 3.9% | ? | ? | 32.5% | 37.6% | 13.1µM*
Cc1ccc(CCNC(=O)CC2Oc3ccc(C)cc3NC2=O)cc1 (stereo not drawn) | 6.3% | -13.7% | -22.5% | -21.0% | -0.4% | 6.9%
Cc1ccc(Cn2cc(S(=O)(=O)c3ccc(C(C)C)cc3)c(=O)c3cc4c(cc32)OCO4)cc1 | -6.4%[2.32 µM] | -11.1% | 3.29µM* | -45.7% | -2.1% | 9.28µM*
Cc1ccc(-c2cc3nc(-c4ccccc4)cc(C(F)(F)F)n3n2)cc1 | . | -3.7% | . | . | . | .
Cn1nc(-c2ccccc2F)c2cc(C(=O)NCCc3ccc(Cl)cc3)sc21 | . | -0.6% | . | . | . | .
COC(=O)[C@@H](NC(=O)N(C1CCCCC1)C1CCCCC1)C(C)C | 0.0% | -7.2% | 1.65µM* | 78.3% | -21.2% | -22.1%
O=C(ON=C1CCSCC1)c1ccccc1 | 0.0% | . | . | . | -10.1% | .
CCOC(=O)c1nc(C)nc(Sc2n[nH]c(-c3ccccc3)n2)c1C | -0.7% | 1.5% | ? | 0.0% | 4.3% | 10.4µM*
Cc1cc(-c2csc(NC(=O)c3ccc(S(=O)(=O)N(C)C)cc3)n2)c(C)n1-c1ccccc1 | 16.0% | -5.9% | 10.4µM* | -27.8% | ? | ?
